Drawing on PubChem BioAssay AID651821 (The Scripps Research Institute Molecular Screening Center, 2012), this text covers inhibition for 29 compounds.

Structures are written as SMILES. The campaign covered roughly 370,000 compounds. About 4,700 (1.3%) were called active. The sample holds actives, similar compounds and a random draw of the others, so the mix is not that of the screen.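 The calls were made as follows: active = inhibition above the plate cutoff, the mean of all test compounds on that plate plus 3 SD (cut at about 35% in these data); inactive = the rest.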

A short description of this test: binders of r(CAG) RNA repeats, primary screen, biochemical, fluorescence (AID 651821).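 Also: 0% = DMSO alone and 100% = 100 µM mitoxantrone as full dye displacement; higher means more dye released from RNA so lower well fluorescence.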 Particulars: r(CAG) RNA repeat, TO-PRO-1 dye displacement fluorescence; at 3 µM; active compounds read high.
On to `O=C1c2cccc3cccc(c23)C(=O)N1c1cccc(O)c1`, for which the inhibition was 4.62% (inactive).

`COC[C@@H]1CCCN1c1ccc2c(c1)O[C@H](C)CCN(C1CC1)S2(=O)=O`: the inhibition is 0.67% (inactive).

On to `N#Cc1ccccc1CN1C(=O)S/C(=C/c2cccn2-c2cccc(C(=O)O)c2)C1=O`, for which the inhibition was 58.4% (active).

Take `COc1ccc2[nH]c3c(C)c4cc[n+](C)cc4c(C)c3c2c1`: the inhibition was 39.2% (active).

In the case of `COC(=O)[C@]12C[C@H](CC(=O)NCc3ccccc3)C(=O)N(CCC3=CCCCC3)C1=C[C@H](C(C)(C)C)O[C@@H]2C`, the inhibition was 1.7% (inactive).

In the case of `O=S1(=O)c2ccc(Br)cc2OC[C@@H](Cc2ccccc2)N1Cc1cn(Cc2ccco2)nn1`, the inhibition is 4.58% (inactive).

Take `O=C(CN1C(=O)NC(Cc2c[nH]c3ccccc23)C1=O)Nc1ccccc1C(F)(F)F` (centres undefined): the inhibition is 2.5% (inactive).

As to `O=C(N/N=C/c1cccnc1)c1cc2ccccc2cc1O`, the inhibition is 46.1% (active).

In the case of `O=C(Nc1ccc2c(c1)CCC2)c1cccc(S(=O)(=O)N2CCN(c3ccc(F)cc3)CC2)c1`, the inhibition was 13% (inactive).

On to `COC(=O)[C@H](CC(C)C)NS(=O)(=O)c1c(F)cccc1F`, for which the inhibition was 0.25% (inactive).

Turning to `O=S(=O)(Nc1ccc2ccccc2c1)N1CCCCC1`, the inhibition was 4.05% (inactive).

Take `CC[C@H](NC(=O)[C@H](Cc1ccccc1)NC(=O)[C@H]1O[C@@H](n2cnc3c(=O)[nH]c(N)nc32)[C@H](O)[C@@H]1O)c1ccccc1`: the inhibition was 14.3% (inactive).

Consider `COc1ccc(/C=C2\CC3(OC(C)=O)CCCN2C3)cc1` (centres undefined), for which the inhibition is -0.3% (inactive).

On to `Cc1ccc(NC(=S)NNC(=O)CSc2nnc(SCc3ccccc3Cl)s2)cc1`, for which the inhibition was 47.2% (active).

With `Cc1cc(C)c(C#N)c(SCc2ccc3c(c2)OCO3)n1`, the inhibition is 4% (inactive).

Turning to `O=C(Nc1nc2ccc(Cl)cc2s1)c1cc(-c2ccc(Cl)cc2)nc2ccccc12`, the inhibition is 7.74% (inactive).

`O=C(Nc1c(Cl)c(C2CC2)nn1-c1ccccc1)C(Cl)(Cl)Cl`: the inhibition was 2.42% (inactive).

In the case of `CC1CCCCN1S(=O)(=O)c1ccc(S(=O)(=O)N(CC(=O)Nc2ccccc2)Cc2cccs2)cc1` (centres undefined), the inhibition was 2.51% (inactive).

As to `CN1[C@H](Cc2ccccc2)COc2cccc(N3CCSCC3)c2S1(=O)=O`, the inhibition was 4.7% (inactive).

Consider `C#CCCN([C@H](C(=O)OC)C(C)C)S(=O)(=O)c1ccc(F)cc1Br`, for which the inhibition is 2.16% (inactive).

As for `COc1ccc(S(=O)(=O)NCC(c2ccc(C)cc2)N2CCN(C)CC2)cc1OC` (centres undefined), the inhibition was -10.5% (inactive).

For the compound `CCCn1c(C)cc(-c2csc(NC(=O)CCc3nc4ccccc4c(=O)[nH]3)n2)c1C`, the inhibition is 24.8% (inactive).

Turning to `Cc1ccc(CSCC(N)C(=O)O)cc1` (centres undefined), the inhibition is 5.4% (inactive).

As to `Cc1cccc(OCC(=O)Nc2ccc(C(=O)O)cc2NC(=O)COc2cccc(C)c2)c1`, the inhibition is 50.5% (active).

For `NC(=O)c1ncn([C@@H]2O[C@H](C(=O)O)[C@@H](O)[C@H]2O)n1`, the inhibition is 1.22% (inactive).

As to `CCCNC(=O)Nc1ccc2c(c1)C(=O)N(C)[C@H]1CC[C@H](CC(=O)NCC3CCCCC3)O[C@@H]1CO2`, the inhibition was 2.13% (inactive).

With `CC(NCc1ccco1)C(=O)N1CCCCC1` (centres undefined), the inhibition was 2.88% (inactive).

Regarding `CC(=O)OC1CCC2(C)C(=CCC3C4CC(=O)N(O)C(=O)C4(C)CCC32)C1` (centres undefined), the inhibition is 5.82% (inactive).

Consider `Cc1cc(OCCCC(=O)Nc2cc(S(=O)(=O)N3CCOCC3)ccc2N2CCOCC2)ccc1Cl`, for which the inhibition was 2.46% (inactive).
